mHtt clearance – mutant huntingtin protein clearance | 47,000 tested, 0.42% active | AID 853 | HeLa Exon1htt(103Q)mCFP, aggregate imaging; zero = plate's median compound well | inhibition, % at 1.5 µM;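 active = inhibition of aggregate fluorescence above about 70%, also judged a hit by eye on the cell image, limit read from the data, passing the limit was not always enough; inconclusive = no rule stated for this call; inactive = not judged a hit on image review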;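 note: cells exposed to compound for three days before fixation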
D1 mod – allosteric modulators of human D1 dopamine receptor. AID 641. 58,000 tested, 5.9% active. P21728. B-score at 10 µM. HEK293 D1, CRE-luciferase, dopamine EC30 potentiation; actives deviate in either direction;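 active = luminescence count or its row- and column-corrected plate score outside the 99.7% band of the plate's sample wells, on either side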
Target sequence (P21728 whole entry, looked up): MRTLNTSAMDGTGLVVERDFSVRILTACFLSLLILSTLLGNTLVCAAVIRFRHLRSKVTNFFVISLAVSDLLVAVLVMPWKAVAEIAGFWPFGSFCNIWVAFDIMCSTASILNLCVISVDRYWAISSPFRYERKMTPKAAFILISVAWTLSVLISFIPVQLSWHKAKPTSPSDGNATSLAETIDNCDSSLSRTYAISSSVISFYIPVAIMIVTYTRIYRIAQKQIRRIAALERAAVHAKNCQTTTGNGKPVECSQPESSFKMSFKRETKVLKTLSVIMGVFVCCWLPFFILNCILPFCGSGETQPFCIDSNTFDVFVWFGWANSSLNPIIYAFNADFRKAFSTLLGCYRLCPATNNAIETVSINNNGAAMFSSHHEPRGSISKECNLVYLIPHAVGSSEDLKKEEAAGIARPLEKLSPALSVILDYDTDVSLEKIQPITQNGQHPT
M1 ag – agonists of M1 muscarinic receptor; CHO-M1 cells, Fluo-4 calcium fluorescence, agonist mode; active compounds read high; B-score at 10 µM; 64,000 tested, 3% active; AID 626;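 active = fluorescence rise, raw or as B-score row- and column-corrected plate score, outside the 99.7% band of its plate's samples, either direction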
M1 antagonist – blocks the rat M1 muscarinic receptor response to acetylcholine; CHO-M1 cells, Fluo-4 calcium, ACh EC80 antagonist mode; active compounds read low; B-score at 10 µM; 64,000 tested, 3.4% active; AID 628;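 active = calcium fluorescence response, raw or row-and-column corrected B-score, differing from the plate sample mean either way at a set confidence level, mostly lower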
M1 ag confirm – rat M1 muscarinic agonism, confirmation; CHO-M1 cells, Fluo-4 calcium fluorescence, agonist mode; actives lie on both sides; shares compounds with M1 ag; fluorescence change (max-min) at 10 µM; 1,700 tested, 19% active;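 active = fluorescence change differs from the solvent-only DMSO control mean at a set confidence level in both duplicate runs; inconclusive = differs from solvent-only control mean in just one of two runs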;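 note: an EC20 dose of acetylcholine follows compound addition during the same imaging run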
M4 ag counter – activates rat M4 receptor in counter-screen for M1 agonists; 1,700 tested, 9% active; CHO M4/Gqi5 cells, Fluo-4 calcium fluorescence, agonist mode; actives lie on both sides; fluorescence change (max-min) at 10 µM; shares compounds with M1 ag; AID 1741;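 active = fluorescence change differing from the plate's solvent-only control wells at 99.7% confidence in both duplicates, whether higher or lower; inconclusive = differs from solvent controls in only one of two duplicates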
M1 antag conf – M1 muscarinic receptor (rat) antagonism, confirmed. shares compounds with M1 antagonist. CHO-M1 cells, Fluo-4 calcium, ACh EC80 antagonism; active compounds read low. calcium response (max-min fluorescence) at 10 µM. 1,700 tested, 43% active. AID 677;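 active = calcium response below the same-plate mean of wells given acetylcholine alone at its 80%-effect dose, minus 3 SD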
mGluR4 antag – acts on human mGluR4 in M1 antagonist selectivity test; CHO-mGluR4 calcium flux, Fluo-4 fluorescence, glutamate EC80; active compounds read low; 1,700 tested, 0.9% active; shares compounds with M1 antagonist; AID 678; fluorescence response (max-min) at 10 µM;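 active = fluorescence response below the plate's average for near-maximal glutamate wells, less 3 SD of those wells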;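 note: raw unnormalized fluorescence span taken in the window right after glutamate addition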
D1 mod confirm – confirmation of human D1 dopamine receptor allosteric modulators; 2,200 tested, 88% active; luminescence at 10 µM; HEK293 D1 CRE-luciferase, dopamine EC30 potentiation; active compounds read high; shares compounds with D1 mod; AID 642;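 active = luminescence in either of two replicates above the same-plate mean plus 3 SD of the low-dose dopamine control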
D1 no dopamine – D1 (human) signaling in absence of dopamine; 1,900 tested, 0.8% active; shares compounds with D1 mod; luminescence at 10 µM; HEK293 D1 CRE-luciferase, luminescence, no dopamine; active compounds read high; in the data active = luminescence above about 3900
Isoprot counter – counter-screen for D1 modulators: isoproterenol response in HEK293 cells | 2,200 tested, 63% active | luminescence at 10 µM | shares compounds with D1 mod | AID 647 | HEK293 D1 CRE-luciferase, isoproterenol EC30 counter-screen; active compounds read high;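 active = luminescence in either replicate above plate mean of wells with a partly effective reference agonist dose plus 3 SD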;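 note: isoproterenol raises cAMP through native beta-adrenoceptor Gs so signal bypasses D1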
Large screens that a line does not name were inactive (follow-up assays come after a bar, where shown). Shown are actives, neighbours in structure and some others; about 9.1% of the full set was active somewhere.

Cn1c(=O)c2c(nc(NCc3ccc4c(c3)OCO4)n2Cc2ccccc2)n(C)c1=O	none (no result: D1 mod)
CN(C)CCCN1c2ccccc2CCc2ccccc21	none (no result: mHtt clearance, D1 mod, M1 ag, M1 antagonist) | mGluR4 antag inactive
COC(=O)CSc1ncccc1-c1nc2ccccc2[nH]1	M1 antagonist -2.35 | M1 antag conf inactive | mGluR4 antag inactive
Cn1ccnc1SCC(=O)c1cc2ccccc2o1	M1 antagonist -3.25 (no result: mHtt clearance) | M1 antag conf inactive | mGluR4 antag inactive
CCn1c(SCC(=O)N2CCCc3ccccc32)nc2cccnc21	none
COc1cccc(-c2cc(C(=O)N3CCCCC3C)no2)c1 (configuration not stated)	none
O=C(NS(=O)(=O)c1ccc(NC(=O)C2CCCO2)cc1)c1ccccc1 (configuration not stated)	none (no result: mHtt clearance)
O=C(OCCN1C(=O)c2ccccc2C1=O)c1cc(S(=O)(=O)N2CCOCC2)ccc1Cl	D1 mod 3.4, M1 ag 3.7 (no result: mHtt clearance) | M1 ag confirm inactive | M4 ag counter inactive | D1 mod confirm 9076 | D1 no dopamine inactive | Isoprot counter 3280
O=C(CCCCn1c(=O)c2ccccc2n(Cc2ccc(F)cc2)c1=O)NCc1ccco1	none (no result: D1 mod, M1 ag, M1 antagonist)
COC(=O)c1ccc(C2c3c(n[nH]c3C)C(=O)N2c2ccc(C)cc2)cc1 (configuration not stated)	M1 antagonist -1.04 | M1 antag conf 450 | mGluR4 antag inactive
Cc1ccc(NC(=O)CN(C)S(=O)(=O)c2cccc3nsnc23)cc1C	M1 antagonist -3.09 | M1 antag conf inactive | mGluR4 antag inactive
c1ccc(Cc2nnc3sc(-c4cccnc4)nn23)cc1	none
Cc1oc(-c2ccc(Cl)cc2)[n+]([O-])c1C	M1 antagonist -1.63 | M1 antag conf inactive | mGluR4 antag inactive
Cc1cc(OCC(=O)Nc2ccc(S(=O)(=O)N3CCN(C)CC3)cc2)cc(C)c1Cl	D1 mod -6.5, M1 antagonist -1.7 | M1 antag conf 377 | mGluR4 antag inactive
CCOC(=O)c1[nH]c2ccc(Br)cc2c1NC(=O)CCN1CCCCC1	M1 antagonist -14.6 | M1 antag conf 25.4 | mGluR4 antag 143
CC(=O)c1cc2c(cc1NC(=O)C1CC1)OCO2	none (no result: D1 mod, M1 ag, M1 antagonist)
Cc1nc2ncnn2c(C)c1Cc1ccc(Cl)cc1F	none (no result: mHtt clearance)
CCOC(=O)c1[nH]c2ccc(Br)cc2c1NC(=O)CCN1CCN(C(=O)OCC)CC1	none (no result: mHtt clearance)
COC(=O)Cn1cc(C(=O)C2CC2)c2ccccc21	M1 antagonist -1.59 | M1 antag conf inactive | mGluR4 antag inactive
CCOC(=O)c1cnc(SC)nc1Oc1cccc(NC(=O)c2cccc(Cl)c2Cl)c1	none (no result: D1 mod, M1 ag, M1 antagonist)
CCn1c(CNc2ccccc2Cl)nnc1SCC(=O)OC1CCCCC1	M1 antagonist -4.7 | M1 antag conf 370 | mGluR4 antag inactive
CCCCNC(=O)c1ccccc1C(=O)NCCCC	M1 antagonist -3.95 | M1 antag conf inactive | mGluR4 antag inactive
O=C(OCCN1CCCC1)C1(c2ccccc2)CCCC1	M1 antagonist -14.7 (no result: mHtt clearance) | M1 antag conf 28.3 | mGluR4 antag inactive
CCN(C1CCCCC1)S(=O)(=O)c1ccc(S(=O)(=O)N2CCN(CCC#N)CC2)cc1	M1 antagonist -1.52 | M1 antag conf 327 | mGluR4 antag inactive
Cn1c(-c2ccc3c(c2)OCO3)cnc1NCc1cccc(Cl)c1	M1 antagonist -16.6 | M1 antag conf 109 | mGluR4 antag inactive
NC(=O)CSc1nc2scc(-c3ccco3)c2c(=O)n1-c1ccccc1	D1 mod 3.4, M1 ag 4.3 | M1 ag confirm inconclusive | M4 ag counter inactive | D1 mod confirm 10400 | Isoprot counter inactive
Cc1ccc2nc(NC3=NCN(CCN4CCOCC4)CN3)nc(C)c2c1	M1 antagonist -2.6 (no result: mHtt clearance) | M1 antag conf 317 | mGluR4 antag inactive
CC1CCCCN1C(=O)CSc1nnc(-c2ccco2)n1CC1CCCO1 (configuration not stated)	none (no result: mHtt clearance)
O=C(CCN1CCN(c2ccccc2F)CC1)Nc1ccc2c(c1)OCO2	none (no result: mHtt clearance)
Clc1ccc(CN2C3=NCCN3c3ccccc32)cc1Cl	M1 antagonist -3.22 (no result: mHtt clearance) | M1 antag conf 399 | mGluR4 antag inactive
O=C(Nc1ccccc1F)c1cc2nc(C(F)F)cc(C(F)F)n2n1	none (no result: D1 mod, M1 ag, M1 antagonist)
COc1ccc(/C(N)=C/C(=O)C(C)(C)C)cc1	M1 antagonist -3.53 (no result: D1 mod) | M1 antag conf inactive | mGluR4 antag inactive
Cn1c(N2CCN(C(=O)NC34CC5CC(CC(C5)C3)C4)CC2)nc2ccccc21	none (no result: D1 mod, M1 ag, M1 antagonist)
CCn1c(CNc2ccccc2Cl)nnc1SCCN1CCCCC1	M1 antagonist -4.42 | M1 antag conf 271 | mGluR4 antag inactive
CC(=O)c1cccc(NC(=O)c2cc3nc(C)cc(C)n3n2)c1	none
O=C(Nc1nnc(-c2ccccc2Cl)o1)c1nc2ccccc2s1	none (no result: D1 mod, M1 ag, M1 antagonist)
CC(C)(C)c1ccccc1NC(=O)c1cccnc1	none
COc1ccc(Cl)cc1NC(=O)NCCCl	none (no result: D1 mod, M1 ag, M1 antagonist)
COC(=O)c1oc2ccc(Br)cc2c1NC(=O)CN1CCN(C)CC1	none
Cc1cc(OCC(=O)Nc2ccc(S(=O)(=O)N3CCN(C)CC3)cc2)ccc1Cl	none (no result: D1 mod, M1 ag, M1 antagonist)
O=C(c1cc(C2CC2)on1)N1CCN(c2ccccc2)CC1	none (no result: D1 mod, M1 ag, M1 antagonist)
c1ccc(CN2CCN(c3nc(-c4ccccc4)nc(-n4ccnc4)n3)CC2)cc1	none
COC(=O)c1[nH]c2cccc(OC)c2c1NC(=O)CCN1CC(C)CC(C)C1 (configuration not stated)	M1 antagonist -3.35 (no result: mHtt clearance, D1 mod) | M1 antag conf inactive | mGluR4 antag inactive
CCn1nnnc1SCC(=O)c1cc(OC)ccc1OC	none (no result: mHtt clearance, D1 mod)
Cc1cccn2c(=O)c3cc(C(=O)NCc4ccccc4)c(=N)n(CCCN4CCOCC4)c3nc12	M1 antagonist -3.28 (no result: mHtt clearance) | M1 antag conf 337 | mGluR4 antag inactive
COc1ccccc1-c1nc(-c2ccc(C)nc2OC)no1	none

Screens from PubChem BioAssay.
